In the library only some 0.89% were active in any assay of this set; here they are far more common.
LAP4 TOR yeast = alters LAP4-GFP fluorescence in TOR pathway yeast screen; GFP response vs DMSO, % at 10 µM; S. cerevisiae LAP4-GFP multiplex, flow cytometry GFP, 3 h; median GFP as percent of DMSO wells; 320,000 tested, 0.34% active;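 active means GFP response vs DMSO above a set limit, about the screen mean plus 3 SD, cut at about 150% in these data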
AGP1-GFP MLPCN = modulators of TOR pathway AGP1-GFP in S. cerevisiae; 320,000 tested, 0.02% active; S. cerevisiae AGP1-GFP multiplex flow cytometry, 3 h; GFP as percent of DMSO wells; GFP response vs DMSO, % at 10 µM;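 active means GFP response relative to DMSO above a set limit, near screen average plus 3 SD, cut at about 150% in these data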;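 further: median GFP channel fluorescence of the gated AGP1 strain per well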
CIT2 TOR yeast = alters CIT2-GFP fluorescence in TOR pathway yeast screen; S. cerevisiae CIT2-GFP strain, flow cytometry, 3 h; 100 means same as DMSO wells; GFP response vs DMSO, % at 10 µM; 320,000 tested, 0.065% active;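 active means GFP response relative to DMSO above a set limit, near the screen mean plus 3 SD, cut at about 150% in these data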;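 further: ratio of well median GFP fluorescence to mean of DMSO wells on the plate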
RPL19A-GFP yeast = yeast TOR pathway RPL19A-GFP modulation; 330,000 tested, 0.3% active; percent response vs DMSO, % at 10 µM; AID 2025; S. cerevisiae RPL19A-GFP strain, flow cytometry, 3 h; active compounds read low;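 active means percent response vs DMSO below 50%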;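 further: median channel GFP fluorescence of the barcoded RPL19A-GFP strain; lower means less RPL19A-GFP as with rapamycin TOR inhibition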
MEP2 TOR yeast = modulators of TOR pathway MEP2-GFP in S. cerevisiae; 330,000 tested, 0.51% active; GFP response vs DMSO, % at 10 µM; S. cerevisiae MEP2-GFP strain, flow cytometry GFP, 3 h; 100% = DMSO control level; AID 2016;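 active means GFP response versus DMSO above a set limit, roughly screen mean plus 3 SD, cut at about 180% in these data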;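 further: median GFP fluorescence of the barcode-gated MEP2-GFP cells per well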
LAP4 cherry2 = reconfirmed LAP4-GFP TOR pathway modulator in yeast; shares compounds with LAP4 TOR yeast; 590 tested, 20% active; GFP response vs DMSO, % at 10 µM; S. cerevisiae LAP4-GFP strain, flow cytometry GFP, 3 h;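 active means GFP signal as percent of the solvent control above about 150%, meaning raised reporter expression, limit read from the data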
MEP2-GFP pick2 = second confirmation of modulators of TOR reporter MEP2-GFP in yeast; shares compounds with LAP4 TOR yeast; GFP response vs DMSO, % at 10 µM; 590 tested, 10% active; S. cerevisiae MEP2-GFP strain, flow cytometry GFP, 3 h; AID 2622;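 active means GFP signal above 150% of the solvent control wells, that is a rise of more than half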;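 further: median channel GFP fluorescence of all gated yeast cells per well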
RPL19A-GFP pick2 = second confirmation of modulators of TOR reporter RPL19A-GFP in yeast | 590 tested, 3% active | GFP response vs DMSO, % at 10 µM | shares compounds with LAP4 TOR yeast | S. cerevisiae RPL19A-GFP strain, flow cytometry GFP, 3 h; active compounds read low; 100% means same as DMSO wells;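 active means under 65% GFP response relative to DMSO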;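 further: median GFP channel fluorescence per well over the all cells gate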
CIT2 GFP CP2 = yeast CIT2-GFP TOR reporter modulation, second cherry pick | shares compounds with LAP4 TOR yeast | S. cerevisiae CIT2-GFP strain, flow cytometry GFP, 3 h; DMSO control wells read 100% | GFP response vs DMSO, % at 10 µM | 590 tested, 8% active;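 active means GFP response vs DMSO above about 150%, limit read from the data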;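 further: median green fluorescence per well over all gated yeast cells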
AGP1-GFP pick2 = reconfirmed modulator of AGP1-GFP TOR reporter in yeast | shares compounds with LAP4 TOR yeast | S. cerevisiae AGP1-GFP strain, flow cytometry GFP, 3 h | percent response vs DMSO, % at 10 µM | 590 tested, under 10 active;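 active means over 150 percent of DMSO response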;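 further: median GFP channel fluorescence over all cells without mother daughter split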
Yeast autofluor = yeast s288c autofluorescence artifact, counter-screen; shares compounds with LAP4 TOR yeast; S. cerevisiae s288c, 520 nm autofluorescence, flow cytometry, 3 h; active compounds read high; zero means same as solvent-only cells; fluorescence change (kMESF span) at 33 µM; 610 tested, under 10 active; AID 2757;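 active means fluorescence span over the dose series, or activity score, above about 33, limit read from the data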
s288c autofl DR = counter-screen for autofluorescence of TOR hits in yeast s288c; shares compounds with LAP4 TOR yeast; fluorescence change (span) at 33 µM; 110 tested, under 10 active; S. cerevisiae s288c parental, compound autofluorescence, flow cytometry, 3 h;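 active means fluorescence change span, or the activity score built from it, above 25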
TORC1 bypass = stops wildtype yeast growth while TORC1 bypass cells still grow. shares compounds with LAP4 TOR yeast. S. cerevisiae BY4741 spot growth rating, 48-72 h; active compounds read low. growth rating (0-3) at 30 µM. 120 tested, under 10 active;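 active means growth rating at most 1 for wild type yeast while the TORC1 bypass strain still grows fully, rated 3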
A number is an active result; . = inactive; / = not tested or not shown; [ ] = dose if it differs, or a comment.

SMILES	LAP4 TOR yeast	AGP1-GFP MLPCN	CIT2 TOR yeast	RPL19A-GFP yeast	MEP2 TOR yeast	Yeast autofluor	others
CCOC(=O)CC(=O)Nc1ccc(C)cc1	.	.	.	.	.	/	LAP4 cherry2=.;MEP2-GFP pick2=.;RPL19A-GFP pick2=.;CIT2 GFP CP2=.;AGP1-GFP pick2=.
CC(=O)c1ccc(N2CCN(C(=O)c3ccc(Br)cc3)CC2)c(F)c1	162	.	.	.	.	.	s288c autofl DR=.;TORC1 bypass=.
COc1ccc(/C=C2/C(=O)ON=C2c2ccccc2)cc1OC	171	.	.	.	.	.
O=C1C(Cl)=C(Nc2ccccc2O)C(=O)N1c1ccccc1	.	.	.	.	.	.
O=C(N/N=C/c1ccncc1)c1ccccc1	.	.	.	.	.	/
CNc1nc(N)c([N+](=O)[O-])c(Nc2cc(OC)ccc2OC)n1	/	/	/	/	/	/	s288c autofl DR=.;TORC1 bypass=.
O=C1C2C3C=CC(CC3)C2C(=O)N1c1cccc(Br)c1 (stereo unspecified)	.	.	.	.	.	/
Cc1ccc(S(=O)(=O)NC(C)C(=O)N2CCOCCOCCOCCOCC2)cc1 (stereo unspecified)	.	.	.	.	.	/
Cc1nn(-c2ccc(F)cc2)c(Cl)c1C(=O)N(C)CC(=O)Nc1cccc(F)c1	.	.	.	.	.	/
Cc1cc(Nc2ccccc2)nc(NCc2ccccc2)n1	.	.	.	.	.	/
O=Nc1c(-c2cccc([N+](=O)[O-])c2)nc2ncccn12	.	.	.	.	.	/	LAP4 cherry2=.;MEP2-GFP pick2=.;RPL19A-GFP pick2=.;CIT2 GFP CP2=.;AGP1-GFP pick2=.
COc1cc(N=c2ssnc2Cl)cc(OC)c1	150.5	.	.	.	.	.	LAP4 cherry2=.;MEP2-GFP pick2=.;RPL19A-GFP pick2=.;CIT2 GFP CP2=.;AGP1-GFP pick2=.
Cc1c(Cl)cccc1NC(=S)NCCc1ccc(C(F)(F)F)cc1	.	.	.	.	.	/
Cc1ccc(C(c2cc(Cl)c3cccnc3c2O)N2CCN(C)CC2)cc1 (stereo unspecified)	226.6	.	.	.	.	.	s288c autofl DR=.;TORC1 bypass=.
CN1C(=O)c2ccc(C(=O)NCc3ccccn3)cc2C1=O	.	.	.	.	.	/
Cc1c(NC2=C(Cl)C(=O)N(c3ccccc3)C2=O)c(=O)n(-c2ccccc2)n1C	.	.	.	.	.	.
COc1ccc(N2C(=O)C(Cl)=C(Nc3ccc(OC)cc3OC)C2=O)cc1	.	.	.	.	.	/
CC12CC3(C)CC(C)(C1)CC(C(=O)NCc1cccnc1)(C2)C3	.	.	.	.	.	/
COc1ccc(C(=O)NC(=S)NNC(=O)c2cnccn2)cc1OC	155[may fluoresce green]	.	.	.	.	.	LAP4 cherry2=168;MEP2-GFP pick2=155;RPL19A-GFP pick2=.;CIT2 GFP CP2=.;AGP1-GFP pick2=.
Cc1[nH][nH]c(=O)c1C(c1ccc(-c2ccc(F)cc2)o1)c1c(C)[nH][nH]c1=O	.	.	.	.	.	/
Cc1nn(C(=O)c2ccco2)c(C)c1Sc1ccc(Br)cc1	.	.	.	.	.	/
COc1ccccc1NC1=C(Cl)C(=O)N(c2ccccc2)C1=O	.	.	.	.	.	.
CN(C)c1ccc(N=Cc2nc(-c3ccccc3)oc2OC(=O)c2cccc(Cl)c2)cc1	.	.	.	.	.	.
Cc1ccc(S(=O)(=O)N2CCCC(C(=O)NCCc3ccccc3)C2)cc1 (stereo unspecified)	.	.	.	.	.	/
Cn1c(C(=O)NCC2CCCO2)cc2c(=O)n3ccccc3nc21 (stereo unspecified)	.	.	.	.	.	/
SMILES	LAP4 TOR yeast	AGP1-GFP MLPCN	CIT2 TOR yeast	RPL19A-GFP yeast	MEP2 TOR yeast	Yeast autofluor	others
O=[N+]([O-])c1ccc(S(=O)(=O)c2cccc(C(F)(F)F)c2)nc1	/	/	/	.	.	.	s288c autofl DR=.;TORC1 bypass=.
CC(=O)OC[C@]12CC[C@H]3[C@@](C)(CC[C@H]4C(C)(C)CCC[C@]34C)[C@@H]1C[C@H](C1=CC(=O)O[C@@H]1OC(C)=O)O2	154.5	.	.	.	.	.	LAP4 cherry2=210.4;MEP2-GFP pick2=172.9;RPL19A-GFP pick2=.;CIT2 GFP CP2=172.4;AGP1-GFP pick2=.
COc1cc(/C=C2\C(=O)ON=C2c2ccccc2)cc(OC)c1OC	.	.	.	.	.	.	LAP4 cherry2=195;MEP2-GFP pick2=.;RPL19A-GFP pick2=.;CIT2 GFP CP2=.;AGP1-GFP pick2=.
Cc1cc(NC(=O)c2ccc(F)cc2)no1	.	.	.	.	.	/
CCCn1c(=O)c2ccccc2n2c(SCc3c(C(=O)OCC)oc4ccccc34)nnc12	.	.	.	.	.	/
CC(C)(C=O)C1=CC(=O)c2ccccc2C1=O	193.0	.	.	.	.	/	LAP4 cherry2=.;MEP2-GFP pick2=.;RPL19A-GFP pick2=.;CIT2 GFP CP2=.;AGP1-GFP pick2=.
Cc1ccnc(N2C(=O)c3cccc4c([N+](=O)[O-])ccc(c34)C2=O)c1	232	.	181	.	312	.
CCOC(=O)CSC1=NC(=O)/C(=C/c2ccc(OC)cc2)S1	152.3	.	.	.	.	.
O=C(C#Cc1ccccc1)c1ccco1	153	.	.	.	.	.	LAP4 cherry2=156;MEP2-GFP pick2=165;RPL19A-GFP pick2=.;CIT2 GFP CP2=.;AGP1-GFP pick2=.
Clc1nc2nc3n(c2nc1Cl)CCC3	.	.	.	.	.	/
Cc1ccc(C(=O)Oc2oc(-c3ccccc3)nc2C=Nc2ccc(N(C)C)cc2)cc1	.	.	.	.	.	.
COCCN1C(=O)/C(=C/c2ccc(N3CCCC3)cc2C)SC1=S	.	.	190	.	186	.
O=[N+]([O-])c1ccccc1-c1ccc(/C=N/n2cnnc2)o1	.	.	.	.	.	/

Assay outcomes: PubChem, NMMLSC
